# According to article PMC7862700, “An all-to-all approach to the identification of sequence-specific readers for epigenetic DNA modifications on cytosine”:
# Columns and labels:
# Experiment in all cases: DAPPL (digital affinity profiling via proximity ligation, sequencing); 10 mM Tris-HCl pH 7.5, 50 mM NaCl, 1 mM DTT, 4% glycerol, room temperature, 30 min; GST-TFs on glutathione beads, 16-mer random dsDNA library, 0.1% formaldehyde crosslink after washing; high values mean tight binding
# Settings in all cases: protein: recombinant; tags: N-terminal GST; dsDNA, one strand shown
# FLI1 = target: T1, FLI1 (Homo sapiens, UniProt Q01543 1-452)
# T1 sequence: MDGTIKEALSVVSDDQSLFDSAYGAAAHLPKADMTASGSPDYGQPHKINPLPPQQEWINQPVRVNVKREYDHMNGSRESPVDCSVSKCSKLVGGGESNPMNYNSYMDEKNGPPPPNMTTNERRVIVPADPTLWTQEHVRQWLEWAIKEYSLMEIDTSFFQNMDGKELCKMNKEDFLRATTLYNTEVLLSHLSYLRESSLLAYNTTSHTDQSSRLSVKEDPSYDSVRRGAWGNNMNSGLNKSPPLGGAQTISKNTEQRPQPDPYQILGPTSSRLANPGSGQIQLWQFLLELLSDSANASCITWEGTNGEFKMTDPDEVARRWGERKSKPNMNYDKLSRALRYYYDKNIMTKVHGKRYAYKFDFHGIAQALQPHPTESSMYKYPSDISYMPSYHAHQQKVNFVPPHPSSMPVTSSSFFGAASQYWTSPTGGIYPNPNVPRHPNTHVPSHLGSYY
# Summary of the method: (§1)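 Yeast served to express human transcription factors as GST fusions, which were then captured on glutathione beads and labelled with DNA barcodes. Pooled with a tag-only sample, they were incubated with 200 nmole of a 16-mer random double-stranded DNA library for 30 min at room temperature in Tris/NaCl/DTT/glycerol buffer, washed, crosslinked with 0.1% formaldehyde, ligated by proximity, amplified by PCR and sequenced. Dividing each hexamer's read frequency for a factor by its frequency for the tag-only sample gives the binding signal.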
# ELK1 = target: T2, ELK1 (Homo sapiens, UniProt P19419 1-428)
# T2 sequence: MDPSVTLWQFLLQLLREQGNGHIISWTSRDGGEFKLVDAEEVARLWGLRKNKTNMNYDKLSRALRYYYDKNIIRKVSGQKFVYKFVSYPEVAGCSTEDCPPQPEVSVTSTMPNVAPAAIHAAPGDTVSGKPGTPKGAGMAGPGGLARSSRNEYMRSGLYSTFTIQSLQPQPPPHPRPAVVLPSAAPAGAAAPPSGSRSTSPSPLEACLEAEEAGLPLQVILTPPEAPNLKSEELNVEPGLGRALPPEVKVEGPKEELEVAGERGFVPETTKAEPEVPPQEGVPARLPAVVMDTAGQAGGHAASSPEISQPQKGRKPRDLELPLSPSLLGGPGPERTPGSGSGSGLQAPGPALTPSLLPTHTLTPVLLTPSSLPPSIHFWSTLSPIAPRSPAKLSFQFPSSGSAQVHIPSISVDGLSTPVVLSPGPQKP
# Summary of the method: as §1
# GABPA = target: T3, GABPA (Homo sapiens, UniProt Q06546 1-454)
# T3 sequence: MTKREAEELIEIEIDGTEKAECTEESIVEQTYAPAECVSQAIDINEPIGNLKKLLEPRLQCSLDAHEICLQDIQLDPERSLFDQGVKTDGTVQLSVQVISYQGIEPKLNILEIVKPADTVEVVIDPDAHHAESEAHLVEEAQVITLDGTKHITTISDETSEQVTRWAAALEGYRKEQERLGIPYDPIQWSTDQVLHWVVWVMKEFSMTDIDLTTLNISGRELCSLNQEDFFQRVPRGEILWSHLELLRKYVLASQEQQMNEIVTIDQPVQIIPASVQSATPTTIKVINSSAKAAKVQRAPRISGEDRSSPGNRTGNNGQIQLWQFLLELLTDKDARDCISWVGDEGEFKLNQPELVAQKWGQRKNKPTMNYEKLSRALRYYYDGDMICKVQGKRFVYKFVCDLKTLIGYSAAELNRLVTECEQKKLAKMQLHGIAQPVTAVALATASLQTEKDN
# Summary of the method: as §1
# ERG = target: T4, ERG (Homo sapiens, UniProt P11308 1-479)
# T4 sequence: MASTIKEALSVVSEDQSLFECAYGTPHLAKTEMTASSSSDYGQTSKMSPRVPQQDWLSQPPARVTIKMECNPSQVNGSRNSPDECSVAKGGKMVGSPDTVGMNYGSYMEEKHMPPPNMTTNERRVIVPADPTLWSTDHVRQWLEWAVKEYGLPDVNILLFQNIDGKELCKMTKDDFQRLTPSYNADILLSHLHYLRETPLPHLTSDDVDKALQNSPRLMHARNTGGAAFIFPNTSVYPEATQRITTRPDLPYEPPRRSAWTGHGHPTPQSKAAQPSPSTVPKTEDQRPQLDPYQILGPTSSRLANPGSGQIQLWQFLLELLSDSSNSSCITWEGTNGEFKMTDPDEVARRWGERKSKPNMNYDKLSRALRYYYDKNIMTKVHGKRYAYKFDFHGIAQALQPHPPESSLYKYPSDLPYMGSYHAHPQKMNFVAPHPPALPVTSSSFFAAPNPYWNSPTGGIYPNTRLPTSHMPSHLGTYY
# Summary of the method: as §1
# ELF1 = ELF1 (Homo sapiens, UniProt P32519 1-619)
# Summary of the method: as §1
# EHF = target: T5, EHF (Homo sapiens, UniProt Q9NZC4 1-300)
# T5 sequence: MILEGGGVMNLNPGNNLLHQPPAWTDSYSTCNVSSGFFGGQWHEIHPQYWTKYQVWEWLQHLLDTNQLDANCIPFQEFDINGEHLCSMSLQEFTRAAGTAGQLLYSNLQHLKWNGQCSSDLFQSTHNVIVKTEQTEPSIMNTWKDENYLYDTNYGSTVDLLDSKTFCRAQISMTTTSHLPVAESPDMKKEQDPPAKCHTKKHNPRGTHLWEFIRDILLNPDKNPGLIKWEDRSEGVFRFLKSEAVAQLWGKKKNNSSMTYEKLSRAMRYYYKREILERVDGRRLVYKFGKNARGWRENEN
# Summary of the method: as §1
# ELF4 = ELF4 (Homo sapiens, UniProt Q99607 1-663)
# Summary of the method: as §1
# ELK4 = target: T6, ELK4 (Homo sapiens, UniProt P28324-2 1-405)
# T6 sequence: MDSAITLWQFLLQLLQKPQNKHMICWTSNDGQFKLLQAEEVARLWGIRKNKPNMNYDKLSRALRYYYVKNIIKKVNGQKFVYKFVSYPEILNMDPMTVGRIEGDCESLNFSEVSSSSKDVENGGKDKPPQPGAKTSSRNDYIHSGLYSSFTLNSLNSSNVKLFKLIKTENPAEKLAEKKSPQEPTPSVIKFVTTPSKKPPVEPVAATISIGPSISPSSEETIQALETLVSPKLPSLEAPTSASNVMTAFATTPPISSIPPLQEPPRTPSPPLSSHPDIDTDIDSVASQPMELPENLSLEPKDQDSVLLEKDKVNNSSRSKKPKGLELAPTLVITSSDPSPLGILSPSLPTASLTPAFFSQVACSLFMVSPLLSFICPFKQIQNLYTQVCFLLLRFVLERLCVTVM
# Summary of the method: as §1
# ETV2 = target: T7, ETV2 (Homo sapiens, UniProt O00321 1-342)
# T7 sequence: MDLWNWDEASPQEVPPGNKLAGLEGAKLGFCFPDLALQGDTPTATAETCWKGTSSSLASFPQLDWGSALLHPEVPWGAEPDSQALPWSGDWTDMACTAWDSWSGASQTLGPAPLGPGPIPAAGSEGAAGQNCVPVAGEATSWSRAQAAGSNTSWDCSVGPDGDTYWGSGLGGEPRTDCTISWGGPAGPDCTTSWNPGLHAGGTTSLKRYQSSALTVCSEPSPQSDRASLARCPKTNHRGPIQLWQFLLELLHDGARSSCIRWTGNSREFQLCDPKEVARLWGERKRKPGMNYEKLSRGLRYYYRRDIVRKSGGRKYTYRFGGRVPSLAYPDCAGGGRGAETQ
# Summary of the method: as §1
# ETV1 = ETV1 (Homo sapiens, UniProt P50549 1-477)
# Summary of the method: as §1
# ERF = target: T8, ERF (Homo sapiens, UniProt P50548 1-548)
# T8 sequence: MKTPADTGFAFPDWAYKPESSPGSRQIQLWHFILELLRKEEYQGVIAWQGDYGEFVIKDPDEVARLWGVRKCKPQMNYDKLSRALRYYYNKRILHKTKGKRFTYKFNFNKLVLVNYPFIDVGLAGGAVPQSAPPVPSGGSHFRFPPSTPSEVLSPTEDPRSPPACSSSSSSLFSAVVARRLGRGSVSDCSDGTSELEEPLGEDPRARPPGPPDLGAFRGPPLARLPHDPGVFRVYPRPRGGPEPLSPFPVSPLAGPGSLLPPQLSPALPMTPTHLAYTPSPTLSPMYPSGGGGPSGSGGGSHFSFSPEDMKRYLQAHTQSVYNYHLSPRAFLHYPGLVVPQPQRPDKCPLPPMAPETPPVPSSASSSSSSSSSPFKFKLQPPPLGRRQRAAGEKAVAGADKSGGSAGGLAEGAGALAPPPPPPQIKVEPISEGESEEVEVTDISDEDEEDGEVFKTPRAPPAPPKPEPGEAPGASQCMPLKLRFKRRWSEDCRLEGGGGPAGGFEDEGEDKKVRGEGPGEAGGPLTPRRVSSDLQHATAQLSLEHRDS
# Summary of the method: as §1
# ETV3L = target: T9, ETV3L (Homo sapiens, UniProt Q6ZN32 1-361)
# T9 sequence: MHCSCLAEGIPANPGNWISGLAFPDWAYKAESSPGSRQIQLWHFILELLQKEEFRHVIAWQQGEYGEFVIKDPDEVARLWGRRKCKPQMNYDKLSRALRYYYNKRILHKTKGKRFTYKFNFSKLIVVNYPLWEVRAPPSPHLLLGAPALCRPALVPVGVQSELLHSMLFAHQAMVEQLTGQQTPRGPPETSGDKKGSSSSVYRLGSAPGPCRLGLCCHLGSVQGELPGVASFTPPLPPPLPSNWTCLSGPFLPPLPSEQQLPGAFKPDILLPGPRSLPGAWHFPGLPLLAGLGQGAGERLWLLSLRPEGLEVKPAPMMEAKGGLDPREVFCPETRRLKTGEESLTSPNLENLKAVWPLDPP
# Summary of the method: as §1
# ETV7 = target: T10, ETV7 (Homo sapiens, UniProt Q9Y603 1-341)
# T10 sequence: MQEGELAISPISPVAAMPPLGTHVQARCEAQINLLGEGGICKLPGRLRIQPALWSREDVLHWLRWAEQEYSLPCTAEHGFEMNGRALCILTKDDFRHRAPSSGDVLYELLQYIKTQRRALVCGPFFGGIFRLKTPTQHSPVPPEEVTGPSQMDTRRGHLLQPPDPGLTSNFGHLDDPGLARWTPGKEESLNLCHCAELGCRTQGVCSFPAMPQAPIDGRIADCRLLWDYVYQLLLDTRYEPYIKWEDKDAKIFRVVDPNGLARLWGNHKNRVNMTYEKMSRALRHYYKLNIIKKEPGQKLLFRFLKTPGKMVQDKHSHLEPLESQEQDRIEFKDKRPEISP
# Summary of the method: as §1
# ETV3 = target: T11, ETV3 (Homo sapiens, UniProt P41162-2 1-143)
# T11 sequence: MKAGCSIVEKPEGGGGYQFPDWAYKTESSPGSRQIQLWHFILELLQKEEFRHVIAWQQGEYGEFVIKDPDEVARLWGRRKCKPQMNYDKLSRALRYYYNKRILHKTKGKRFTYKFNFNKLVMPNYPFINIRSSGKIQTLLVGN
# Summary of the method: as §1
# ETV6 = ETV6 (Homo sapiens, UniProt P41212 1-452)
# Summary of the method: as §1
# SPIB = SPIB (Homo sapiens, UniProt Q01892 1-262)
# Summary of the method: as §1
# Sequence of ELF1 (P32519 whole entry): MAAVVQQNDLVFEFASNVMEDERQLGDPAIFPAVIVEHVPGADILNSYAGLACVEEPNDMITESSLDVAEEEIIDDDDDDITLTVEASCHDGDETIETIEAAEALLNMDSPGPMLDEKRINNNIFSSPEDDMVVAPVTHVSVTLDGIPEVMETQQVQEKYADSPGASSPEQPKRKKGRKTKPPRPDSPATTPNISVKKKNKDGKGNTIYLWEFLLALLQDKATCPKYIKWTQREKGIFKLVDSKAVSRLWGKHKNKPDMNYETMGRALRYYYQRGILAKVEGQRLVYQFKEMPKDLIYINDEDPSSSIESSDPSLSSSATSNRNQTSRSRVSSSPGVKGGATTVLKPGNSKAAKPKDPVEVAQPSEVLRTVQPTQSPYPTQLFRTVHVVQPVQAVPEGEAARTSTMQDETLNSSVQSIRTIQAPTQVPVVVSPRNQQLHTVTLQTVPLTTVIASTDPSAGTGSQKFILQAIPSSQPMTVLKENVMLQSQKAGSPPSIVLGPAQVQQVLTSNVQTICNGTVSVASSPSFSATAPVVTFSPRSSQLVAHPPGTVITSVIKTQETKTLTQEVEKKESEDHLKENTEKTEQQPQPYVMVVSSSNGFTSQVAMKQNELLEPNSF
# Sequence of ELF4 (Q99607 whole entry): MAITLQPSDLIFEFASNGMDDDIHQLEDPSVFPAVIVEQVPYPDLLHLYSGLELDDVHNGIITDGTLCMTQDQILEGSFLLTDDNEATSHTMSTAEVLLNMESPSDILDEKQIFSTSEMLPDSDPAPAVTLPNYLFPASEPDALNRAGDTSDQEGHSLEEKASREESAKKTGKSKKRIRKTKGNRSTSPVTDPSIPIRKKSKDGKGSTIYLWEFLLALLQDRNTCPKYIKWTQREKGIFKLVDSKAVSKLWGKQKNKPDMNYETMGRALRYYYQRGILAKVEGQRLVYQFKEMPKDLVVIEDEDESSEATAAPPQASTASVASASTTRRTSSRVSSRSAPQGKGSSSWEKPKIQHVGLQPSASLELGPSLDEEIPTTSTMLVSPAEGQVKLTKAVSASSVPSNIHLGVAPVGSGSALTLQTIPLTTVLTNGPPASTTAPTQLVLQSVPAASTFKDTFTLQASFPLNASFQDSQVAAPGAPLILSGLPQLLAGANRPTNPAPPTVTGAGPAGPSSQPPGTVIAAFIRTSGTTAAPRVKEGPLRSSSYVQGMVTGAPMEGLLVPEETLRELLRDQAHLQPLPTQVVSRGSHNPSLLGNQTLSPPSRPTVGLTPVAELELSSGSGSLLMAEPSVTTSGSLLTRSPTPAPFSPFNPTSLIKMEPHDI
# Sequence of ETV6 (P41212 whole entry): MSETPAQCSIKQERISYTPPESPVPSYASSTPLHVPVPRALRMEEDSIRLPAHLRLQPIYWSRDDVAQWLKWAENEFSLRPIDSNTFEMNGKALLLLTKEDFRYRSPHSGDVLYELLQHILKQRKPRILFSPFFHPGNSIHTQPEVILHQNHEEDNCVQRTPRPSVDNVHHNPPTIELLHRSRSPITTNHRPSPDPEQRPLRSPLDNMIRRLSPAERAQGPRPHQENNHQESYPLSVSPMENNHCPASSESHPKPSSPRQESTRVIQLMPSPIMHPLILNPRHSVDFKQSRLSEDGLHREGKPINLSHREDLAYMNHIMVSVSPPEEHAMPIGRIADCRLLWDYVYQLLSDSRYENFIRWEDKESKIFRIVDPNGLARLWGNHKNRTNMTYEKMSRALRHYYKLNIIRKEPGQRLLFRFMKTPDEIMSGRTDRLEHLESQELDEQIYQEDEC
# Sequence of SPIB (Q01892 whole entry): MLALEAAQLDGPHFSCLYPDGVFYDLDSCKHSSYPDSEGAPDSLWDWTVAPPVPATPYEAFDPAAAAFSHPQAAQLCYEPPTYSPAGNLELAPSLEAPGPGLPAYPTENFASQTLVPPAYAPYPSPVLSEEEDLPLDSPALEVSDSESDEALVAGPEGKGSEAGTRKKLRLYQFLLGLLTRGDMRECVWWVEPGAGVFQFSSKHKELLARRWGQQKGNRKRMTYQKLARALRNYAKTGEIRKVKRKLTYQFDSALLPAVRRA
# Sequence of ETV1 (P50549 whole entry): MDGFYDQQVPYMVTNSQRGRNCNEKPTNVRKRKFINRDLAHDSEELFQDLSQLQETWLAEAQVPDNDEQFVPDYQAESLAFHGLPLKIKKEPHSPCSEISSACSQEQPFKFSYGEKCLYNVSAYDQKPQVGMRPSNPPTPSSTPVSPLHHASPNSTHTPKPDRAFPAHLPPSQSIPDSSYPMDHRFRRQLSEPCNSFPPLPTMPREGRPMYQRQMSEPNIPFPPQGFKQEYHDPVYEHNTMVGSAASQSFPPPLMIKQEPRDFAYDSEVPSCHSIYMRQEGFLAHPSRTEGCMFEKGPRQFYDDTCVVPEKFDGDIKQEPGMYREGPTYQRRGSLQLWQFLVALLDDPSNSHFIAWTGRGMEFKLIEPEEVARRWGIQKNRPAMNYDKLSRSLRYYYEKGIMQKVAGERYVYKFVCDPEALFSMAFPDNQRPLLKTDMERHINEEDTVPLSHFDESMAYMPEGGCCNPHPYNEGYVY
Sequence,binding signal (FLI1),binding signal (ELK1),binding signal (GABPA),binding signal (ERG),binding signal (ELF1),binding signal (EHF),binding signal (ELF4),binding signal (ELK4),binding signal (ETV2),binding signal (ETV1),binding signal (ERF),binding signal (ETV3L),binding signal (ETV7),binding signal (ETV3),binding signal (ETV6),binding signal (SPIB)
AGAACA,"1.06 fold enrichment (6-mer frequency, TF over GST control)","1.06 fold enrichment (6-mer frequency, TF over GST control)","1.11 fold enrichment (6-mer frequency, TF over GST control)","1.01 fold enrichment (6-mer frequency, TF over GST control)","1.07 fold enrichment (6-mer frequency, TF over GST control)","1.02 fold enrichment (6-mer frequency, TF over GST control)","1.06 fold enrichment (6-mer frequency, TF over GST control)","1.02 fold enrichment (6-mer frequency, TF over GST control)","1.03 fold enrichment (6-mer frequency, TF over GST control)","1.02 fold enrichment (6-mer frequency, TF over GST control)","1.07 fold enrichment (6-mer frequency, TF over GST control)","1.01 fold enrichment (6-mer frequency, TF over GST control)","1.07 fold enrichment (6-mer frequency, TF over GST control)","1.07 fold enrichment (6-mer frequency, TF over GST control)","1.08 fold enrichment (6-mer frequency, TF over GST control)",–
TCGCGT,"1.01 fold enrichment (6-mer frequency, TF over GST control)",–,–,–,"1 fold enrichment (6-mer frequency, TF over GST control)","1.02 fold enrichment (6-mer frequency, TF over GST control)",–,"1.06 fold enrichment (6-mer frequency, TF over GST control)",–,–,–,–,–,–,–,"1.01 fold enrichment (6-mer frequency, TF over GST control)"
